Bioassay records from PubChem BioAssay.
HT1080-NT tox = kills 2HG-producing HT-1080-NT fibrosarcoma cells; HT-1080-NT fibrosarcoma viability, CellTiter-Glo ATP luminescence, 48 h; Potency, µM (series often up to 46.1 µM), without a hit: at the highest dose activity, negative = less viability, actives largely listed as cytotoxic; actives 1.6% (n = 360,000);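 note: NT is the 2HG producing partner of a matched IDH1 knockdown line; 0% = DMSO-treated cells and -100% = media-only wells without cells; nearly all actives have a fitted effect of over 55% in size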
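Fibrosarcoma NT cells, 750 per well in 5% FBS RPMI, were exposed to compound for 48 hours. Viability: CellTiter-Glo luminescence.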
HepG2 tox = counter-screen for TGF-b inhibitors: cytotoxicity in HepG2 cells; AID 588856; actives 0.76% (n = 410,000); Potency, µM (doses to about 46.1 µM), for the others: at the highest dose activity change, negative = cytotoxicity, actives largely listed as cytotoxic; HepG2 CAGA-GFP viability, ATP luminescence, 18 h
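HepG2 CAGA-GFP cells (1000/well, DMEM with 1% FBS) received compound, then TGF-beta at 500 pg/mL final, and were incubated 18 hours at 37 degrees C. Viability was read by CellTiter-Glo luminescence. Media-only wells were set as complete cell-killing and DMSO as no toxicity.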
HT1080 IDH1KD tx = kills HT-1080 cells with IDH1 knockdown | HT-1080 IDH1 knockdown viability, ATP luminescence, 48 h | Potency, µM (highest dose often 46.1 µM), for inactives: top-dose activity, negative = toxicity, actives largely listed as cytotoxic | actives 2% (n = 360,000);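 note: 0% = DMSO wells and -100% = cell-free medium wells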
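HT-1080-IDH1KD cells (IDH1 knocked down), 750/well in RPMI with 5% FBS, treated with compound 48 h at 37 degrees C. Viability by CellTiter-Glo luminescence, normalised to DMSO and no-cell wells; concentration-response curves classed.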
ATXN2 expr inh = ATXN2 expression inhibition | HEK-293 ATXN2-luciferase reporter, luminescence, 24 h | Potency, µM (highest dose often 57 µM), inactives show at the top dose activity change, negative = inhibition, actives largely listed as inhibitors | actives 0.72% (n = 360,000) | AID 1745845; note: % is set by controls: 0 for no effect and ±100 for the full control effect; nearly all actives have a fitted effect of over 55% in size
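qHTS (up to 57 uM final) was run with 24 h compound exposure of reporter cells at 37 °C. Each well was multiplexed: SteadyGlo luminescence measured ATXN2-luciferase expression after a fluorogenic Gly-Phe-AFC viability readout (25 uM final).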
S2 tox = reduces viability in counter-screen for ATXN expression inhibitors. S2 cells (HEK-293 line with an ATXN2-luciferase reporter) viability, CellTiter-Fluor protease fluorescence, 24 h. Potency, µM (titrated, usually from 56.7 µM), actives largely listed as cytotoxic. actives 0.49% (n = 400,000). AID 651635; note: nearly all actives have a fitted effect of over 40% in size
TGFb inhibitor = inhibitors of TGF-b signaling. HepG2 CAGA-GFP TGF-b/SMAD3 reporter, GFP fluorescence, 18 h; TGF-beta stimulated, 500 pg/mL final. Potency, µM (series often up to 46.1 µM), without a hit: at the top dose activity, negative = inhibition, usual class: inhibitors. actives 1.2% (n = 410,000). AID 588855; note: % is set by controls: 0 for no effect and ±100 for the full control effect; nearly all actives have a fitted effect of over 65% in size
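Read-out: total well GFP (ex488/em500-530) summed from mean per-cell fluorescence. Cells: HEPG2 CAGA-GFP, 1% FBS DMEM, 18 h at 37 degrees C with 500 pg/mL final TGF-beta. Unstimulated wells served as the full-inhibition control; stimulated DMSO wells = 0%.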
Active calls of the source: *; i = inactive; u = inconclusive; x = no result given; [ ] = remark or other dose. Rows were chosen to be rich in hits. Some 3.8% of all compounds tested hit in one or more screens of this group. Calls come from the whole dose curve; as a rule, active = well fitted curve in the direction sought with a large enough effect; inconclusive = small, poorly fitted or top-dose-only effect, or another doubt; inactive = no such curve, though single readings can be large; an effect the other way counts as inactive or inconclusive. Potency is the fitted concentration of half-maximal effect.

SMILES | HT1080-NT tox | HepG2 tox | HT1080 IDH1KD tx | ATXN2 expr inh | S2 tox | TGFb inhibitor
CC1CCN(S(=O)(=O)c2ccc3c(c2)C(=NO)c2cc(S(=O)(=O)N4CCC(C)CC4)ccc2-3)CC1 | 1.5µM* | 1.3µM* | 2.6µM* | 3.5µM* | 3.2µM* | 8.9µM*
COc1ccccc1C1C=C(c2ccccc2)Nc2nnnn21 (stereo unspecified) | u | -33% | 16µM* | -4% | i | -2%
CCCCc1c(C)nc2c(-c3ccc(OC)cc3)c(C)[nH]n2c1=O | x | -27% | x | -25% | i | -33%
CCCCCCCCN1[C@@H](CC(=O)O)c2ccc(/C=C/C(=O)O)cc2S1(=O)=O | x | 12% | x | x | x | 8%
COc1cc(/C=C2\COC/C(=C\c3ccc(O)c(OC)c3)C2=O)ccc1O | u | -23% | u | u | x | 6.3µM*
CCN1/C(=C/C=C/C=C/C=C/c2sc3ccccc3[n+]2CC)Sc2ccccc21 | -17% | -16% | -16% | u | u | u
CC(=O)c1ccc(NC(=O)c2noc3c2CSc2ccccc2-3)cc1 | x | -11% | x | x | x | 0%
O=C(c1ccc(Nc2nccc(-c3cc4ccccc4s3)n2)cc1)N1CCC(N2CCCC2)CC1 | x | x | x | 19µM* | x | x
CCOC(=O)c1[nH]c(C)c(C(=O)Nc2ccc(C)c(F)c2)c1C | 10µM* | -36% | 3.5µM* | -8% | i | -13%
CCOc1ccc(C(=O)Nc2ccc(C(=O)OCc3cc(=O)n4c(C)csc4n3)cc2)cc1 | x | -16% | x | x | x | 22µM*
Cc1ccccc1NC(=O)CSc1nc(-c2ccccc2)cn1-c1ccccc1F | x | -1% | x | u | u | 11µM*
Clc1cccc(Cc2c(-c3cccc(Cl)c3)nc3ccc(Br)cn23)c1 | -22% | -29% | u | 5% | u | 14µM*
CCOc1cc(S(=O)(=O)Nc2cc(C)cc(C)c2)ccc1Cl | u | -101% | u | u | u | 22µM*
COc1ccc(OC)c(NC(=O)Cn2cc(C=O)c3ccccc32)c1 | -19% | -30% | -11% | -7% | i | 10µM*
COc1ccccc1N1CCN(C(=O)c2cc3c(=O)n(Cc4ccco4)ccc3nc2C)CC1 | x | -22% | x | x | x | -30%
Cc1ccc(-c2ccnc(-n3ncc(C(=O)NC[C@@H]4CCCN5CCCC[C@H]45)c3C3CC3)n2)o1 | x | x | x | x | i | x
COc1cc(CNc2ccc(S(N)(=O)=O)cc2)ccc1OCc1ccccc1F | -2% | -19% | -10% | 10% | i | -17%
C/C(=N\NC(=O)c1cccc2ccccc12)c1ccccn1 | u | -11% | u | u | 3.5µM* | 3.2µM*
CCOCN(C(=O)Cn1c(COC)nc2ccccc21)c1c(C)cccc1CC | 1% | -30% | -1% | 1% | u | -22%
Cc1ccc(CCC(=O)Nc2ncc(Cc3cccc(Cl)c3Cl)s2)o1 | 0.73µM* | 1% | u | 0% | u | u
CC(C)c1ccc(O)c(NC(=S)NC(=O)c2ccc3c(c2)OCO3)c1 | u | -84% | 15µM* | 36% | i | 14µM*
O=S(=O)(Nc1nc(-c2sccc2Cl)cs1)c1cc(Cl)ccc1Cl | -16% | -92% | -28% | -13% | u | 11µM*
CCC(=O)OCC(=O)N=c1sccn1Cc1ccccc1Cl | -2% | -6% | 2% | 0% | i | -6%
COc1cc(-c2coc3c(C(=O)NC4CCCCC4)cccc23)ccc1O | 16µM* | -33% | 21µM* | u | u | -5%
Cc1cnc(SCc2ccccn2)nc1C1CCCN(Cc2ccsc2)C1 (stereo unspecified) | x | x | x | x | i | x
SMILES | HT1080-NT tox | HepG2 tox | HT1080 IDH1KD tx | ATXN2 expr inh | S2 tox | TGFb inhibitor
Cc1cnc(NC(=O)c2nn(C)cc2[N+](=O)[O-])s1 | u | -1% | u | 14% | i | u
O=S1(=O)Nc2c(ccc3cccnc23)-c2ccccc21 | 0.56µM* | -48% | 0.32µM* | 3.5µM* | u | 1.3µM*
COc1cccc(N2CCN(C(=O)c3nc(-c4ccc(Cl)cc4)n4c3CCCCC4)CC2)c1 | x | -38% | x | -36% | u | 16µM*
CC(C)=CCc1cc([C@@H]2COc3c(ccc4c3C=CC(C)(C)O4)C2)c(O)cc1O | u | 16µM* | u | u | x | 14µM*
CCOC(=O)c1ccc(N2C(=O)c3n[nH]c(C)c3C2c2cccc(Br)c2)cc1 (stereo unspecified) | x | -104% | x | x | x | u
Cc1ccc(C)c(NS(=O)(=O)c2cc(C(=O)NCCSC3CCCCC3)ccc2C)c1 | u | -29% | u | u | u | u
CC(=O)N[C@@H]1[C@H](O[C@@H]2c3ccc(c(Cl)c3)Oc3cc4cc(c3O[C@H]3O[C@H](CO)[C@@H](O)[C@H](O)[C@H]3NC(=O)CCCCCCCC(C)C)Oc3ccc(cc3Cl)C[C@H]3NC(=O)[C@H](N)c5ccc(O)c(c5)Oc5cc(O)cc(c5)[C@H](NC3=O)C(=O)N[C@H]4C(=O)N[C@H]3C(=O)N[C@@H]2C(=O)N[C@@H](C(=O)O)c2cc(O)cc(O[C@H]4O[C@H](CO)[C@@H](O)[C@H](O)[C@H]4O)c2-c2cc3ccc2O)O[C@H](CO)[C@@H](O)[C@@H]1O | x | x | x | -3% | x | x
CCCN(CCC)CCCNC(=O)C1CCN(S(=O)(=O)CC)CC1 | x | 4% | x | x | x | -1%
CC(N=C1NS(=O)(=O)c2ccccc21)C(=O)Nc1ccc(F)cc1Cl (stereo unspecified) | 10% | -12% | 0% | x | x | -20%
COC(=O)c1ccc(C)c(NS(=O)(=O)c2ccc3c(c2)OCCO3)c1 | 0.5µM* | -7% | 0.71µM* | 1% | i | -20%
CC(C)C[C@H]1CN([C@@H](CC(C)C)CN2CCCC2CN2C(=S)NC[C@@H]2Cc2ccc(O)cc2)C(=S)N1CC1CCCCC1 (stereo partly specified) | 2% | -28% | 3% | -3% | i | u
COc1ccccc1-[n+]1c(C)cc(/C=C2\Sc3ccccc3N2C)cc1C | 2.6µM* | -103% | 0.58µM* | x | u | 115%
COc1ccc(S(=O)(=O)N2CCCCCC2)cc1C(=O)N(C)CCOc1ccc(Cl)cc1 | u | -8% | -30% | u | u | -23%
CC(=O)NC(c1ccco1)c1cc(F)c2cccnc2c1O (stereo unspecified) | x | 8.9µM* | x | u | 14µM* | u
NC(=O)[C@@H]1CCCN1C(=O)c1cc(NC(=O)c2ccccc2)cc2ncn(C3CCCC3)c12 | x | x | x | x | i | x
CCCCCCN1C=CC(=C2C(=O)c3ccccc3C2=O)C=C1 | 2% | -23% | 2% | u | i | 8%
COc1cccc(Cn2cnc3c(cnn3C(C)(C)C)c2=O)c1 | x | -25% | x | x | x | -8%
CN1C(C(=O)Nc2ccc(C(=O)O)cc2)=C(O)c2ccccc2S1(=O)=O | -15% | 5.6µM* | -4% | -2% | i | -3%
Cc1ccc(C(=O)N(Cc2cc3cc4c(cc3nc2N2CCOCC2)CCC4)CC2CCCO2)s1 (stereo unspecified) | x | x | x | x | i | x
Cc1cccc(NC(=O)c2ccc3snnc3c2)c1C | x | -8% | x | 15% | i | 2%
